Assay outcomes deposited in PubChem BioAssay by National Center for Advancing Translational Sciences (NCATS).
Lassa entry inh: qHTS for Inhibitors of binding or entry into cells for Lassa Virus; Lassa virus pseudotype entry inhibition, cell reporter; Potency, µM (highest dose often 37.9 µM), for the others: at the top dose activity change, negative = inhibition, hits mostly inhibitors; actives 1.2% (n = 300,000); calls by dose curve; tested in HEK293 cells; note: potency is the fitted concentration of half-maximal effect; % is set by controls: 0 for no effect and ±100 for the full control effect; nearly all actives have a fitted effect of over 50% in size
HCMV inh: qHTS Assay for inhibitors of the human cytomegalovirus (HCMV). HFF cells, HCMV-luciferase reporter, 72 h; hits give low values. activity change, negative = inhibition, % at 57.5 µM. actives 4.5% (n = 410,000). AID 1259415, 2018; in the data active = activity change below about -60%; inconclusive = no clear call, values can overlap the other calls; inactive = above about -39%; note: % is set by controls: 0 for no effect and ±100 for the full control effect
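Two compound doses tested in HFFs infected with HCMV-luciferase, MOI 1 PFU/cell, 72 h at 37C. Lysate luminescence read with OneGlo; data normalized against buffer-only and 10uM Salinomycin inhibitor controls.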
HCV inhibitor: qHTS Assay for Inhibitors of Hepatitis C Virus (HCV). AID 651820, 2012. Potency, µM (top dose mostly 41.8 µM), for the others: at the highest dose activity change, negative = inhibition, hits mostly inhibitors. actives 3.4% (n = 340,000). Huh7.5.1 HCVcc-Cre infection, luciferase reporter, 44 h; active = well fitted inhibition curve with a large enough effect; inconclusive = small, poorly fitted or top-dose-only effect, or another doubt; inactive = no such curve, though single readings can be large or run the other way; note: potency is the fitted concentration of half-maximal effect; % is set by controls: 0 for no effect and ±100 for the full control effect
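Infectious HCVcc-Cre (~0.5 moi) was added to cells just after compound, with cells seeded 4 h earlier at 1,000 per well. Luciferase activity after 44 h culture reported infection; substrate was incubated 15 min at room temperature before reading.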
SARS PLP yeast: qHTS of Yeast-based Assay for SARS-CoV PLP; S. cerevisiae expressing SARS-CoV PLpro, growth rescue; Potency, µM (top dose mostly 32.9 µM), for the others: at the top dose activity, positive = growth rescue, hits mostly activators; actives 0.19% (n = 330,000); AID 485353, 2010; calls by dose curve; note: potency is the fitted concentration of half-maximal effect; 0% is about no effect; nearly all actives have a fitted effect of over 55% in size
FMDV inh: High Throughput Screening for Foot and Mouth Disease Virus Antivirals | FMDV antiviral cell-based qHTS | Potency, µM (titrated, usually from 57.9 µM), without a hit: top-dose activity change, negative = inhibition, actives largely listed as inhibitors | actives 1.2% (n = 410,000); calls by dose curve; tested in HEK293T cells; note: read-out not given here; potency is the fitted concentration of half-maximal effect; % is set by controls: 0 for no effect and ±100 for the full control effect; nearly all actives have a fitted effect of over 45% in size
MARV entry inh: qHTS for inhibitors of binding or entry into cells for Marburg Virus. Potency, µM (top dose mostly 37.8 µM), for the others: top-dose activity change, negative = inhibition, most hits filed as inhibitors. Marburg virus pseudotyped entry inhibition, cell reporter. actives 1.8% (n = 300,000); calls by dose curve; tested in HEK293 cells; note: potency is the fitted concentration of half-maximal effect; % is set by controls: 0 for no effect and ±100 for the full control effect
Active calls of the source: *; ? = inconclusive; . = not tested or not shown; [ ] = remark or other dose. Most compounds without a hit are left out; they make up all but 8% or so of the library.

SMILES | Lassa entry inh | HCMV inh | HCV inhibitor | SARS PLP yeast | FMDV inh | MARV entry inh
CCCCOCC1CN(CCCC)S(=O)(=O)c2c(F)cccc2O1 (stereo unspecified) | ? | -39 | . | . | . | .
COc1ccccc1CN1CCN(Cc2nc(-c3ccc(C)cc3)oc2C)CC1 | . | 70 | ? | -2% | -24% | .
Cc1csc(SCC(=O)Nc2oc(C)c3c(C)n[nH]c(=O)c23)n1 | -5% | 3 | 7% | . | -17% | -3%
CCOC(=O)CC1(NC(=O)C2CCC(=O)N(Cc3ccccc3OC)C2)CCCCC1 (stereo unspecified) | -1% | 24 | . | 5% | 8% | 16%
CCC1CC2C(=O)C(c3nc(C)cs3)=COC2CC1O (stereo unspecified) | . | . | . | . | . | 0%[46.1 µM]
Clc1ccc(SCc2cc(N3CCOCC3)nc(-c3ccccn3)n2)cc1 | ? | -92* | 8.9µM* | 0% | -26% | ?
C/C(=N\NC(=O)c1ccc(C)cc1)c1c(C)[nH]n(-c2ccccc2)c1=O | . | -92* | 2% | ? | 17% | .
Cc1ccccc1-c1cc2nc(-c3ccc([N+](=O)[O-])cc3)cc(=O)n2[nH]1 | 26%[46.1 µM] | -1 | -3% | 0% | -13% | 13%[46.1 µM]
CCOC(=O)C1=C(C)NC(C)=C(C(=O)OCC)C1C(=O)OCC(=O)N(C)C1CCS(=O)(=O)C1 (stereo unspecified) | -3% | -38 | 21% | -4% | 1% | 5%[46.1 µM]
Cc1cc(F)ccc1S(=O)(=O)Nc1ccc2c(c1)CCCN2C(=O)c1cccs1 | ? | ? | . | . | -21% | .
CCCn1c(/N=C/c2ccccc2O)nc2ccccc21 | 7% | 4 | 11% | 0% | -2% | ?
COCCN1C(=O)NC(c2cccc(F)c2)C(C(=O)OC)=C1C (stereo unspecified) | . | . | . | . | . | 1%[14.2 µM]
CSCCC(NC(=O)c1ccccc1)C(=O)NCCc1ccccc1 (stereo unspecified) | -9%[46.1 µM] | -1 | 17% | 1% | 22% | ?
COc1ccc(OC(C)C(=O)NC2CCCCCCC2)cc1 (stereo unspecified) | . | 3 | -28% | . | -23% | .
CC(C)(C)NC(=O)CSc1ncnc2c1nnn2Cc1ccccc1Cl | 18µM* | 32 | ? | 2% | ? | ?
COc1ccccc1/C=C/C(=O)Nc1nc(N)n(-c2ccccc2)n1 | . | -5 | 1% | 1% | 3% | .
CCOc1c(Br)cc(/C=N\NC(=O)c2ccccc2)cc1OC | 12% | -63* | ? | -6% | -28% | ?
Cc1cccc(N2CCN(C(=O)COc3ccc4ccc(=O)oc4c3)CC2)c1C | . | ? | 11µM* | -22% | ? | .
Cc1ccc(-c2csc(NC(=O)COc3ccc(N(C)S(=O)(=O)c4ccc(C)cc4)cc3)n2)cc1 | -3% | ? | 7.9µM* | -4% | -28% | ?
O=C1c2ccccc2NC(c2ccc(Cl)cc2Cl)N1Cc1ccccc1 (stereo unspecified) | -20% | 5 | ? | -18% | ? | -1%[46.1 µM]
COc1ccc(S(=O)(=O)Nc2cc3c4c(oc3c3ccccc23)CCCC4=O)cc1 | 7.1µM* | -6 | ? | -3% | 1% | ?
COC(=O)[C@@]1(Cc2ccc(F)cc2)[C@H]2c3cc(C(=O)N(C)C)n(Cc4ccccc4)c3C[C@H]2CN1C(=O)c1ccccc1 | ? | ? | -5% | -6% | ? | 13µM*
Cc1nc2ccc(NC(=O)c3ccccc3)cc2s1 | 7% | 29 | 6% | -1% | 55% | -15%
CC1CN(CCN2CC(C)N(C=O)CC2C)C(C)CN1C=O (stereo unspecified) | -13% | 0 | -5% | . | -7% | 6%
CCCCn1c(-c2nonc2N)nc2ccccc21 | -25% | 18 | ? | 3% | -16% | ?
SMILES | Lassa entry inh | HCMV inh | HCV inhibitor | SARS PLP yeast | FMDV inh | MARV entry inh
Cc1cc(-c2ccccc2)nc(N/N=C/c2ccc(O)cc2)n1 | 8.9µM* | -16 | 11µM* | -2% | -27% | ?
COC(=O)/C(=C/c1cccnc1)NC(=O)c1ccccc1 | 0% | 33 | 6% | 8% | -16% | 26%
Nc1ccc(Br)c[n+]1Cc1cccc2cccnc12 | -17%[46.1 µM] | -20 | -4% | 1% | -17% | 10µM*
CC1(C)Cc2ccccc2-c2nnc(SCC(=O)N3CCN(c4ccccc4)CC3)n21 | ? | -92* | ? | -2% | ? | ?
CSc1nnc(NC(=O)c2nc(S(=O)(=O)Cc3ccccc3)ncc2Cl)s1 | ? | -102* | 13µM* | 1% | 6.3µM* | ?
CCCCN(C)C(=O)C1CCN(CCCc2ccccc2)CC1 | 0% | 18 | 3% | 11% | -17% | -25%
O=C(Nc1ccc(Br)cn1)c1cccc2c1-c1ccccc1C2=O | . | -16 | -15% | -7% | -30% | .
COc1ccc(CN2C(=O)C(n3cccc3)c3cc(OC)ccc32)cc1 (stereo unspecified) | . | -23 | . | . | . | .
CCn1c(SCC(=O)N/N=C/c2cc(OC)c(OC)c(OC)c2)nc2ccccc21 | -16% | -18 | ? | 27% | 25µM* | ?
CC(Oc1ccc(Cl)cc1)C(=O)Nc1ccccc1N1CCOCC1 (stereo unspecified) | ? | -28 | ? | -9% | -18% | 13µM*
O=C(Nc1cc2c3c(c1)CC(=O)N3CCC2)c1ccc(F)cc1 | 16% | 29 | 4% | 1% | 2% | 8%
Cc1cc(NC(=O)c2ccc3[nH]c(C)c(C)c3c2)ccn1 | -28%[46.1 µM] | -2 | 2.5µM* | 2% | -26% | -17%[46.1 µM]
Cc1ccc(S(=O)(=O)C(c2ccccc2)c2c(C)noc2C)cc1 (stereo unspecified) | 0% | -72* | -6% | -33% | -27% | 0.63µM*
CCCn1c(=N)c(C(=O)NCc2cccnc2)cc2c(=O)n3cc(C)ccc3nc21 | ? | -19 | . | . | -23% | 9%[46.1 µM]
Cn1c(SCc2cccc(Br)c2)nc2ccccc2c1=O | . | -30 | 22µM* | -7% | ? | .
COc1ccc(CCNC(=O)COC(=O)CSc2ccc(C(N)=O)cc2[N+](=O)[O-])cc1OC | . | 27 | 11% | . | -18% | .
COc1ccc(/C=N/Nc2cc(C)nc3ccc(OC)cc23)c(OC)c1 | ? | -105* | 10µM* | 10% | ? | ?
CC(C)N(c1ccccc1)c1ccc(NC(=O)CCl)cc1 | . | -61* | ? | 1% | 40µM* | .
CCOC(=O)c1c(-c2ccccc2)csc1NC(=O)CSc1nc(N)cc(N)n1 | -2% | -67* | 13µM* | 5% | 18µM* | ?
O=C(CSc1nnc(Cn2nnc3ccccc32)o1)N(Cc1ccc(F)cc1)c1ccccc1 | ? | -100* | 1.6µM* | 0% | . | ?
COc1ccc(CCNC(=O)CCSc2nc(-c3ccco3)cc(C(F)(F)F)n2)cc1OC | -17% | -33 | 5.6µM* | -2% | -28% | ?
Cc1cc(=O)n2ccccc2c1C#N | 30% | 7 | 8% | 11% | 0% | 19%
Cc1oc2ccc(O)cc2c1C(=O)c1ccc(Cl)cc1 | 21% | 11 | ? | -32% | 28% | 1%
CCc1ccc(OCCCSc2nc(-c3ccc(C(C)(C)C)cc3)nc3cc(=O)[nH]n23)cc1 | 1%[46.1 µM] | -84* | . | . | -18% | .
